# Results filed as inconclusive are left out. A number with no mark means an inactive call. This is one part of the list. Entries that show only a call come without a potency. Active and inactive are the calls of the source. Calls come from the whole dose curve; as a rule, active = well fitted curve in the direction sought with a large enough effect; inconclusive = small, poorly fitted or top-dose-only effect, or another doubt; inactive = no such curve, though single readings can be large; an effect the other way counts as inactive or inconclusive.
# Columns and labels:
# [1] = target: Rap guanine nucleotide exchange factor 3 (Homo sapiens) (UniProt O95398); test: Confirmatory qHTS for agonist of cAMP-regulated guanine nucleotide exchange factor 3 (EPAC1) (AID 1645881);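 note: EPAC1 catalysed release of BODIPY-GDP from Rap1B seen as fluorescence loss; nearly all actives have a fitted effect of over 75% in size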
# Sequence of Rap guanine nucleotide exchange factor 3 (Homo sapiens) (O95398 whole entry, looked up): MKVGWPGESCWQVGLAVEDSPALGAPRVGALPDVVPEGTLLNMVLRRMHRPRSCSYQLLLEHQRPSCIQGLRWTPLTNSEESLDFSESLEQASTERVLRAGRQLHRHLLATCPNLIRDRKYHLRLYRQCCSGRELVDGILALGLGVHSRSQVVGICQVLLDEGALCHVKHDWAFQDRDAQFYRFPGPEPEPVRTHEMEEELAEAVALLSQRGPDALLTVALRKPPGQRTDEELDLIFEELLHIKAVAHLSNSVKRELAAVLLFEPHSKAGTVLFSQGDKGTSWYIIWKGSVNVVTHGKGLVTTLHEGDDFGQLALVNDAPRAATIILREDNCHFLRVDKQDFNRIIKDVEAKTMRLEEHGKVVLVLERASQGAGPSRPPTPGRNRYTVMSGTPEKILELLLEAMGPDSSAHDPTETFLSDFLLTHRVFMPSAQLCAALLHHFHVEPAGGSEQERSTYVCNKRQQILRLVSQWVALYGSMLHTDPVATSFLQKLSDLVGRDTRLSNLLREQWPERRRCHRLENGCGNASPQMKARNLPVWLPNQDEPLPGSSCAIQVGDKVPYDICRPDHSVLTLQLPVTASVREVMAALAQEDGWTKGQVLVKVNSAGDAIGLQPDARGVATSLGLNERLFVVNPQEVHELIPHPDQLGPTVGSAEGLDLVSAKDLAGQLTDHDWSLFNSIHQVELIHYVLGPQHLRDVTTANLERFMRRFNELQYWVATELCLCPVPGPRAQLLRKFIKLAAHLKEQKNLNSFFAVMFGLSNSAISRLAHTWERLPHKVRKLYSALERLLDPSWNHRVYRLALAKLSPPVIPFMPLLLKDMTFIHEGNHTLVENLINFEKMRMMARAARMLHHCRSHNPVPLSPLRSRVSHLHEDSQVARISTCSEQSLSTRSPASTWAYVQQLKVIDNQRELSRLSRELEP
# [2] = target: Rap guanine nucleotide exchange factor 4 (Homo sapiens) (UniProt Q8WZA2); test: Confirmatory qHTS for agonist of cAMP-regulated guanine nucleotide exchange factor 4 (EPAC2) (AID 1645884);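 note: nucleotide exchange releases bodipy-GDP from Rap1 and this lowers its fluorescence; nearly all actives have a fitted effect of over 65% in size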
# Sequence of Rap guanine nucleotide exchange factor 4 (Homo sapiens) (Q8WZA2 whole entry, looked up): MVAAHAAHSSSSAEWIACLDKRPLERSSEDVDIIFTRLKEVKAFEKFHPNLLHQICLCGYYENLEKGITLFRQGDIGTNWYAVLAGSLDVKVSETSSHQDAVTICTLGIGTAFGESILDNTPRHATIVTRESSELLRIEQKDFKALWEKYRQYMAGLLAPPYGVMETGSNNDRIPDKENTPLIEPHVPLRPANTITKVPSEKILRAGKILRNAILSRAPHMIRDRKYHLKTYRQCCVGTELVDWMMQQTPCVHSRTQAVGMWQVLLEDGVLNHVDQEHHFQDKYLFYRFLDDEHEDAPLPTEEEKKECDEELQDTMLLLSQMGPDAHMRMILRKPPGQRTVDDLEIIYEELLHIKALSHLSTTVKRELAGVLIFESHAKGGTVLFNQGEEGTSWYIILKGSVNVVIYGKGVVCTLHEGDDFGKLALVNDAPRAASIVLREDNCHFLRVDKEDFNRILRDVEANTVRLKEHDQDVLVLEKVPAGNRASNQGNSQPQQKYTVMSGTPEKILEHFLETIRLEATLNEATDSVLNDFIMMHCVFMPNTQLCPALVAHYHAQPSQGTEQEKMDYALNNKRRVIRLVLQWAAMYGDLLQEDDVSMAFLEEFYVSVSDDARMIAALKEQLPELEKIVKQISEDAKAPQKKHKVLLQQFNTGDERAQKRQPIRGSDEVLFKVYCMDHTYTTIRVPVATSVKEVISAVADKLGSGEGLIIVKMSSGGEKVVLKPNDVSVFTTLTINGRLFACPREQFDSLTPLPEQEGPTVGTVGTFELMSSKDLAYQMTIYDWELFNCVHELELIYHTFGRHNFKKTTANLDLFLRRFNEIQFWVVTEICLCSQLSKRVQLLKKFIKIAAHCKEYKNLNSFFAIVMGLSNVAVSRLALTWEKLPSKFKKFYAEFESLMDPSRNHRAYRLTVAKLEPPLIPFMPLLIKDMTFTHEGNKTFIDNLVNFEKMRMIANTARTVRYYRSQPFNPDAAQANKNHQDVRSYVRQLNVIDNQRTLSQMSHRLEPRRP
# [3] = target: Rap guanine nucleotide exchange factor 4 (Homo sapiens) (UniProt Q8WZA2); test: Confirmatory qHTS for antagonist of cAMP-regulated guanine nucleotide exchange factor 4 (EPAC2) (AID 1645885); note: nearly all actives have a fitted effect of over 25% in size; note: potency is the fitted concentration of half-maximal effect
# [4] = target: Rap guanine nucleotide exchange factor 3 (Homo sapiens) (UniProt O95398); test: Counterscreen qHTS for agonist of cAMP-regulated guanine nucleotide exchange factor 3 (EPAC1) (AID 1645889); note: nearly all actives have a fitted effect of over 40% in size; note: potency is the fitted concentration of half-maximal effect
# How it was run: (§1)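 Rap1B-BODIPY-GDP 250 nM + GDP 50 uM; cpds 7-pt, final 9.74 nM–152 uM (activator mode) or from 7.32 nM upwards (inhibitor mode); RT; FI 480/540 nm at 5 and 30 min, then ± cAMP, reread.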
# [5] = target: Vitamin D3 receptor (Homo sapiens) (UniProt P11473); test: qHTS for Inhibitors of the vitamin D receptor (VDR): Hit Validation in Primary Screen (AID 602199); settings: VDR-coactivator inhibition assay, qHTS confirmation; note: potency is the fitted concentration of half-maximal effect
# Sequence of Vitamin D3 receptor (Homo sapiens) (P11473 whole entry, looked up, the tested form may be a part): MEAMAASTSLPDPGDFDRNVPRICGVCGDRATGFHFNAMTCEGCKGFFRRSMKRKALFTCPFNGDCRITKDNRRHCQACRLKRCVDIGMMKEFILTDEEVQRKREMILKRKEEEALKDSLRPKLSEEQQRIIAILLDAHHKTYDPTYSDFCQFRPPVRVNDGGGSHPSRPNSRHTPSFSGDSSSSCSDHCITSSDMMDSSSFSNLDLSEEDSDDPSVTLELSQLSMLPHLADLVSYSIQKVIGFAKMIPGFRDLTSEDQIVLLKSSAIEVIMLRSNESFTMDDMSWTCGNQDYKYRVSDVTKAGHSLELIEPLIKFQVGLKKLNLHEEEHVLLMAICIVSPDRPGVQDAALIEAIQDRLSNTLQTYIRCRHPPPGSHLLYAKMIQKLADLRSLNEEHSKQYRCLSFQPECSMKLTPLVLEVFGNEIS
# How it was run: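 With 800 nM VDR and 5 uM LG19078 agonist present, compounds were incubated 2 h at ambient temperature with Alexa 647-labelled SRC2-3. Displacement was read as polarization at 620/688 nm.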
# [6] = target: Vitamin D3 receptor (Homo sapiens) (UniProt P11473); test: qHTS for Inhibitors of the vitamin D receptor (VDR): Hit Validation using a Fluorescein Assay (AID 602200); settings: VDR-coactivator binding, fluorescein fluorescence polarization; note: potency is the fitted concentration of half-maximal effect
# How it was run: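 Compounds added to VDR ligand-binding domain (1.5 uM) with agonist LG19078 (5 uM) and 5 nM SRC2-3 fluorescein peptide, final concentrations. After 2 h at ambient temperature, polarization of fluorescein emission (Ex 495 nm/Em 520 nm) measured.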
# [7] = target: Vitamin D3 receptor (Homo sapiens) (UniProt P11473); test: qHTS for Inhibitors of the vitamin D receptor (VDR): Hit Validation using a Beta-Lactamase Assay (AID 602202); note: potency is the fitted concentration of half-maximal effect
# How it was run: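 Beta-lactamase reporter read-out (447 nm emission of cleaved FRET substrate, 2 h) after 18 h compound exposure of HEK293 cells carrying a VDR-GAL4 fusion and UAS reporter, stimulated with LG190178.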
# [8] = qHTS for Inhibitors of the vitamin D receptor (VDR): Hit Validation using a Cytotoxicity Assay (AID 602204);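 note: cells co-treated with VDR agonist LG190178 at 300 nM; potency is the fitted concentration of half-maximal effect; nearly all actives have a fitted effect of over 75% in size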
# How it was run: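 Each well held 20,000 cells, incubated 4 h before compounds went in. An 18 h treatment preceded addition of ATP-sensing luminescent reagent, with reading after 30 min; cycloheximide and DMSO controlled the window.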
# [9] = target: Rap guanine nucleotide exchange factor 3 (Homo sapiens) (UniProt O95398); test: Counterscreen qHTS for antagonist of cAMP-regulated guanine nucleotide exchange factor 3 (EPAC1) (AID 1645888);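 note: fluorescence loss as bound BODIPY-GDP is released from Rap1B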
# How it was run: as §1
# [10] = qHTS for Inhibitors of the vitamin D receptor (VDR): Hit Validation using a Texas Red Assay (AID 602201); note: potency is the fitted concentration of half-maximal effect
# How it was run: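 After a 2-hour room-temperature incubation, polarization of Texas-Red emission was read (Ex 595 nm/Em 615 nm). Final mix contained 7 nM Texas Red, 1.5 uM VDR-LBD and LG19078.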
# [11] = qHTS for Inhibitors of Plasmodium falciparum (GB4) proliferation (AID 504315); note: nearly all actives have a fitted effect of over 50% in size
# How it was run: (§2)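 Erythrocytes infected with P. falciparum line (0.3% parasitemia, 2.5% hematocrit final) incubated with compounds 72 h at 37 °C, 5% CO2; SYBR Green lysis buffer added, fluorescence read next day. Normalized to 0.29 uM artemisinin and DMSO.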
# [12] = qHTS for Inhibitors of Plasmodium falciparum (CP250) proliferation (AID 504320)
# How it was run: as §2
# [13] = target: Tumor susceptibility gene 101 protein (Homo sapiens) (UniProt Q99816); test: qHTS Assay for Iinhibitors of HIV-1 Budding by Blocking the Interaction of PTAP/TSG101: Hit Validation (AID 651600); note: nearly all actives have a fitted effect of over 70% in size; note: potency is the fitted concentration of half-maximal effect
# Sequence of Tumor susceptibility gene 101 protein (Homo sapiens) (Q99816 whole entry, looked up, the tested form may be a part): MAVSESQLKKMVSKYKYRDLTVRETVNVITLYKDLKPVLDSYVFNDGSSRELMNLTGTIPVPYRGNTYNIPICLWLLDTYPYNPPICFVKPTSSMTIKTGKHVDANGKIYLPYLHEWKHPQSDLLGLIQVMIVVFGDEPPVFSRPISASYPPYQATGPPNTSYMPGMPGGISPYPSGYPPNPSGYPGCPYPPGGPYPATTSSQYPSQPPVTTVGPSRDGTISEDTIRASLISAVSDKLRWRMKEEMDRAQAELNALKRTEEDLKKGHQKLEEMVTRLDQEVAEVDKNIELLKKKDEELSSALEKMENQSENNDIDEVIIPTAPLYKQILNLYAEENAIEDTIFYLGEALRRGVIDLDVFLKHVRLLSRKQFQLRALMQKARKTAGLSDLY
# How it was run: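 Fluorescence polarization binding assay: Tsg101 binding domain (10 uM) mixed with compounds and FITC-labeled PTAP peptide (50 nM) in HEPES pH 7.5, 0.15 M NaCl, 0.01% Tween 20, EDTA, TCEP; 20 min at r.t.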
# [14] = target: Lethal(3)malignant brain tumor-like protein 1 (Homo sapiens) (UniProt Q9Y468); test: qHTS Assay for the Inhibitors of L3MBTL1: Hit Validation (AID 540279); settings: L3MBTL1 methyl-lysine binding inhibition, biochemical qHTS; note: potency is the fitted concentration of half-maximal effect; nearly all actives have a fitted effect of over 70% in size
# Sequence of Lethal(3)malignant brain tumor-like protein 1 (Homo sapiens) (Q9Y468 whole entry, looked up): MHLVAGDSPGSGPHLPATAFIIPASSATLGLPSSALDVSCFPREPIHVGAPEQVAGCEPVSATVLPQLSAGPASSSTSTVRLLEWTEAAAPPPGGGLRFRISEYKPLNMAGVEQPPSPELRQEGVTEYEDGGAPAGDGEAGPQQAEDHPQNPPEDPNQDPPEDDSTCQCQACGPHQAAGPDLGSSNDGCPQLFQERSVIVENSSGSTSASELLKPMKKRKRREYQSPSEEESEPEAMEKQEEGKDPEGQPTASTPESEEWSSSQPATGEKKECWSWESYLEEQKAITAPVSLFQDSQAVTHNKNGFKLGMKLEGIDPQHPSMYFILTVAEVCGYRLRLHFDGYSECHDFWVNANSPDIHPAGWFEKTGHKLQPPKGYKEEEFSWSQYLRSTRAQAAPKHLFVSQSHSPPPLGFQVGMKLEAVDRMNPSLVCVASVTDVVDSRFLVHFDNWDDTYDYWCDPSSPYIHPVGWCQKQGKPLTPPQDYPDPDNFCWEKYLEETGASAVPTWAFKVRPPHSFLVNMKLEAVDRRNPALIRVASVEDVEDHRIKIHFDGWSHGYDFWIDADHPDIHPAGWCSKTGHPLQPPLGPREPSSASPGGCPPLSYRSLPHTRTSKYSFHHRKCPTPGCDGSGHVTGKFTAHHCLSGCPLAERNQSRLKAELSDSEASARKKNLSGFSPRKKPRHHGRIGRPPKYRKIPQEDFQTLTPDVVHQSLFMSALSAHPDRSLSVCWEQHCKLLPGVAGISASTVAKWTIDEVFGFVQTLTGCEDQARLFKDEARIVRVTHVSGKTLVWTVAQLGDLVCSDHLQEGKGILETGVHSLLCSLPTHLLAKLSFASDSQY
# How it was run: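 AlphaScreen displacement: 50 nM L3MBTL1 bound to 75 nM biotin-H3K9me1 peptide for 30 min, compound added for 30 min at room temperature, then beads at 10 ug/mL final for 30 min in the dark. Cefsulodin titration served as intraplate control.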
# [15] = qHTS Assay for the Inhibitors of L3MBTL1: Hit Validationin AlphaScreen Counterscreen (AID 602224)
# How it was run: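 Steps: b-His6 dispensed; compound added, 15 min at room temperature; streptavidin donor and nickel chelate acceptor beads added to 10 ug/mL each with 1 nM b-His6 final; 30 min dark, room temperature; AlphaScreen read.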
structure (smiles),measurement,setting,value
CCCc1nc2ccc(C(=O)OC)cn2c1Cc1ccccc1C(F)(F)F,Potency,[1],inactive
same,Potency,[2],inactive
same,Potency,[3],30.1 µM (active)
same,Potency,[4],inactive
O=C(Nc1ccccc1Cl)/C(Cl)=C(\Cl)S(=O)c1ccccc1 (stereo unspecified),Potency,[5],3.36 µM (active)
same,Potency,[6],3.16 µM (active)
same,Potency,[7],3.66 µM (active)
same,Potency,[8],20.6 µM (active)
same,Potency,[1],inactive
same,Potency,[2],inactive
same,Potency,[3],inactive
same,Potency,[9],inactive
same,Potency,[4],inactive
CC1CN(C(=O)c2ccc(-c3cccc(C(F)(F)F)c3)o2)CC(C)O1 (stereo unspecified),Potency,[1],inactive
same,activation,[2],"6.74% [at 17.1 µM, percent relative to cAMP agonist control]"
same,Potency,[3],inactive
same,activation,[4],1.55% [at 30.8 µM]
CCCC(=O)NC(c1ccc(C)cc1)c1ccc2cccnc2c1O (stereo unspecified),Potency,[1],inactive
same,activation,[2],"0% [at 17.1 µM, percent relative to cAMP agonist control]"
same,Potency,[3],inactive
same,activation,[4],7.43% [at 30.8 µM]
CC1=NN(c2cccc(C(=O)O)c2)C(=O)/C1=C\C=C/c1ccccc1,Potency,[10],5.62 µM (active)
same,Potency,[1],inactive
same,Potency,[2],inactive
same,Potency,[3],inactive
same,Potency,[9],inactive
CCC[C@H]1CC(=O)C=C(c2ccsc2)ON1C(=O)OC(C)(C)C,Potency,[1],inactive
same,Potency,[2],inactive
same,Potency,[3],inactive
same,Potency,[4],inactive
CCC/C=C/c1ccc(CN2C(CC(C)C)C(=O)N(Cc3cn(Cc4ccco4)nn3)CCS2(=O)=O)cc1 (stereo unspecified),Potency,[1],inactive
same,Potency,[2],inactive
same,Potency,[3],inactive
same,Potency,[4],inactive
CC1(OC(=O)C2CCCC2)C(=O)C=C2C=C(c3ccsc3)N(Cc3ccco3)C=C2C1=O (stereo unspecified),outcome,[11],inactive
same,outcome,[12],inactive
same,Potency,[1],inactive
same,Potency,[2],inactive
same,Potency,[3],inactive
same,Potency,[9],inactive
Cc1c2ccccc2nc2c(F)c(NC(C)C)c(F)c(F)c12,Potency,[13],inactive
same,Potency,[1],inactive
same,Potency,[2],inactive
same,Potency,[3],inactive
same,Potency,[9],inactive
C=CCn1c(=O)/c(=C/c2ccc(C)o2)s/c1=C(/C#N)C(=O)c1ccccc1,Potency,[13],18.3 µM (active)
same,Potency,[1],inactive
same,activation,[2],"3.1% [at 17.1 µM, percent relative to cAMP agonist control]"
same,Potency,[3],inactive
same,"activity change, negative = inhibition",[9],-7.69% [at 30.8 µM]
same,activation,[4],34.7% [at 30.8 µM]
CC(C)CCNC(=O)c1onc(CSc2ccccn2)c1C(=O)NCCC(C)C,Potency,[1],inactive
same,Potency,[2],inactive
same,Potency,[3],inactive
same,Potency,[4],inactive
O=C(CCl)N1c2ccccc2Oc2ccc3ccccc3c21,Potency,[13],inactive
same,Potency,[1],inactive
same,Potency,[2],inactive
same,Potency,[3],inactive
same,Potency,[9],inactive
same,Potency,[4],35.5 µM (active)
Cc1ccc(Cn2c(C)nc3c(c2=O)c2nc4ccccc4nc2n3Cc2ccco2)cc1,Potency,[14],23.8 µM (active)
same,outcome,[15],inactive
same,Potency,[1],inactive
same,Potency,[2],inactive
same,Potency,[3],inactive
same,Potency,[9],inactive
same,Potency,[4],inactive
COc1ccc(S(=O)(=O)Nc2cc(SCC(=O)O)c(O)c3ccccc23)cc1,Potency,[10],3.55 µM (active)
same,Potency,[1],inactive
same,Potency,[2],inactive
same,Potency,[3],inactive
same,Potency,[9],inactive
same,Potency,[4],56.2 µM (active)
CCCC[C@H]1COCCS(=O)(=O)N1Cc1ccc(Br)cc1,Potency,[1],inactive
same,Potency,[2],inactive
same,Potency,[3],inactive
same,Potency,[4],inactive
O=S(=O)(c1ccc2nc(-c3ccco3)c(-c3ccco3)nc2c1)N1CCOCC1,Potency,[1],inactive
same,activation,[2],"6.85% [at 17.1 µM, percent relative to cAMP agonist control]"
same,Potency,[3],inactive
same,activation,[4],21.3% [at 30.8 µM]
COc1ccc(C2CC(=O)c3c(O)cc(O)cc3O2)c(CC=C(C)C)c1OC (stereo unspecified),Potency,[1],inactive
same,Potency,[2],inactive
same,Potency,[3],67.5 µM (active)
same,Potency,[4],inactive
CCN(CC)C(=O)CSc1nnc(-c2cccs2)n1Cc1ccco1,Potency,[1],inactive
same,Potency,[2],inactive
same,Potency,[3],inactive
same,Potency,[4],inactive
O=C1C(Cl)=C(NS(=O)(=O)c2ccc([N+](=O)[O-])cc2)C(=O)c2ccccc21,Potency,[10],inactive
same,Potency,[1],inactive
same,activation,[2],"8.93% [at 17.1 µM, percent relative to cAMP agonist control]"
same,Potency,[3],inactive
same,"activity change, negative = inhibition",[9],11.7% [at 30.8 µM]
O=C(COC(=O)c1cccc(NS(=O)(=O)c2ccc(F)c(F)c2)c1)NC(=O)NC1CCCC1,Potency,[1],inactive
same,Potency,[2],inactive
same,Potency,[3],inactive
same,Potency,[4],inactive
CCOP(=O)(OCC)C(Cc1ccccc1)N=C(c1ccccc1)c1ccccc1 (stereo unspecified),Potency,[1],inactive
same,activation,[2],"2.26% [at 17.1 µM, percent relative to cAMP agonist control]"
same,Potency,[3],inactive
same,activation,[4],12.6% [at 30.8 µM]
CCc1ccc2c(c1)NC(=O)C2(C)Cc1ccc(C(F)(F)F)o1 (stereo unspecified),Potency,[1],inactive
same,Potency,[2],inactive
same,Potency,[3],inactive
same,Potency,[4],inactive
CC(C)(C)OC(=O)N1CCC(c2c(C(=O)NCCN3CCC(Cc4ccccc4)CC3)cnn2-c2cccc(Cl)c2)CC1,Potency,[1],inactive
same,Potency,[2],inactive
same,Potency,[3],inactive
same,Potency,[4],inactive
